Measurements reported in PubChem BioAssay (Tox21).
Results filed as inconclusive are left out. Activity calls are given as the source filed them. Unless noted, calls come from the whole dose curve; as a rule, active = well fitted curve in the direction sought with a large enough effect in the repeat runs; inconclusive = weak or mixed curves; inactive = no such curve, though single readings can be large; an effect the other way counts as inactive or inconclusive.

Assays:
[1] = qHTS assay for small molecule agonists of the p53 signaling pathway (AID 651631; calls by dose curve; note: nearly all actives have a fitted effect of over 15% in size)
In short: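 HCT-116 cells carrying a beta-lactamase reporter under p53 response elements were dosed with compound for 16 h at 37 °C. LiveBLAzer B/G FRET substrate was then added for 2 h at room temperature, and fluorescence intensity was read to detect pathway agonism.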

[2] = qHTS assay for small molecules that induce genotoxicity in human embryonic kidney cells expressing luciferase-tagged ATAD5 (AID 651632); note: nearly all actives have a fitted effect of over 15% in size
In short: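 Test compounds were delivered by pin tool onto HEK293T reporter cells (2,000/well) expressing ATAD5 fused to luciferase. After 16 hr at 37C, 5% CO2, Amplite was added for 30 min at room temperature and luminescence was measured.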

[3] = qHTS assay for small molecule agonists of the p53 signaling pathway - cell viability (AID 651633; calls by dose curve;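 note: p53RE-bla HCT reporter cells with a stable beta-lactamase p53 reporter; series mostly up to about 83 µM; nearly all actives have a fitted effect of over 30% in size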)
In short: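 Viability counter-read: CellTiter-Glo luminescence (30 min, room temperature) in the same p53RE-bla plates. These plates had been exposed to compounds for 16 h at 37 C.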

[4] = qHTS assay for small molecules that induce genotoxicity in human embryonic kidney cells expressing luciferase-tagged ATAD5 - cell viability (AID 651634; calls by dose curve; note: nearly all actives have a fitted effect of over 25% in size)
In short: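 Quantitative high-throughput format. HEK293T cells expressing ATAD5 fused to luciferase were plated at 2,000 cells/well and treated 15.5 hr with compound versus DMSO. Viability was determined by fluorescent live-cell protease substrate, 30 min at 37C.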

[5] = qHTS assay for small molecule disruptors of the mitochondrial membrane potential - cell viability (AID 720634; calls by dose curve;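 note: human HepG2 liver cancer cells; series mostly up to about 83 µM; nearly all actives have a fitted effect of over 20% in size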)
In short: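 Same-well counter-screen: following the MMP dye addition, CellTiter-Glo was added to 1 hr compound-treated HepG2 cells and luminescence read after 30 min at room temperature.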

[6] = qHTS assay to test for compound auto fluorescence at 590 nm (red) in HepG2 cells (AID 720674)
In short: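 We screened compounds on adherent HepG2 cells, incubating them for an hour at 37 C in 5% CO2 before reading emission at 590 nm under 540 nm excitation; values reflect equivalence to Rose Bengal sodium fluorescence.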

[7] = qHTS assay to test for compound auto fluorescence at 535 nm (green) in HepG2 cells (AID 720675)
[8] = qHTS assay to test for compound auto fluorescence at 460 nm (blue) in HEK293 cells (AID 720678)
In short: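 HEK293 cells (2,000/well, medium with 10% dialyzed FBS) attached 4-5 hr, then exposed to compound overnight at 37C, 5% CO2. Blue fluorescence read at 405/460 nm, with triamterene as reference fluorophore.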

[9] = qHTS assay to test for compound auto fluorescence at 590 nm (red) in HEK293 cells (AID 720679)
In short: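 HEK293 cells (2,000/well, 10% dialyzed FBS) attached 4-5 hr, then dosed with compound or DMSO and incubated overnight at 37C, 5% CO2. Red fluorescence read at 540/590 nm, Rose Bengal sodium as reference fluorophore.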

[10] = qHTS assay for small molecule disruptors of the mitochondrial membrane potential (AID 720635)
In short: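 Mitochondrial membrane potential tracked with Mito-MPS dye, red aggregates (ex 540/em 590 nm) against green monomers (ex 490/em 535 nm). Compound treatment 1 hr at 37C, dye 30 min in HepG2.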
% is set by controls: 0 for no effect and ±100 for the full control effect.

Cc1cc(Cl)c(C)cc1Cl
inactive: outcome [1] | Potency [2] | outcome [3] | Potency [4] | outcome [5] | outcome [6] | outcome [7] | outcome [8] | outcome [9]

CN1CCN(CC(=O)N2c3ccccc3C(=O)Nc3cccnc32)CC1
inactive: outcome [1] | Potency [2] | outcome [3] | Potency [4] | outcome [5] | Potency [10] | outcome [7] | outcome [8] | outcome [9]

COC(=O)C1CC(=O)C(C(=O)OC)CC1=O (stereo not given)
inactive: activation [1] -2.34% [at 8.3 µM] | activation [2] 2.21% [at 8.08 µM] | activity change, negative = cytotoxicity [3] 20.9% [at 8.08 µM] | activity, negative = cytotoxicity [4] 31.1% [at 8.08 µM] | activity change, negative = cytotoxicity [5] 10.5% [at 8.08 µM] | fluorescence, relative to Rose Bengal [6] 0.406% [at 3.72 µM] | fluorescence, % of fluorescein control [7] 0.0015% [at 3.72 µM] | fluorescence, % of triamterene [8] 1.94% [at 3.72 µM] | fluorescence, % of fluorescent control [9] 0.169% [at 3.72 µM]

C[C@H](N)[C@H](O)c1cccc(O)c1
inactive: outcome [1] | Potency [2] | outcome [3] | Potency [4] | outcome [5] | fluorescence, relative to Rose Bengal [6] 0.285% [at 18.6 µM] | fluorescence, % of fluorescein control [7] 0.0051% [at 18.6 µM] | fluorescence, % of triamterene [8] 2.14% [at 18.6 µM] | fluorescence, % of fluorescent control [9] -0.0013% [at 18.6 µM]

Nc1ccc2cc(S(=O)(=O)O)cc(O)c2c1
inactive: outcome [1] | Potency [2] | outcome [3] | Potency [4] | outcome [5] | Potency [10] | outcome [6] | outcome [7] | outcome [8] | outcome [9]

CCCCOC(=O)c1ccccc1
inactive: outcome [1] | Potency [2] | outcome [3] | Potency [4] | outcome [5] | Potency [10] | outcome [6] | outcome [7] | outcome [9]

CCOC(=O)c1ccc(OC(=O)CCCCCN=C(N)N)cc1
inactive: outcome [1] | Potency [2] | outcome [3] | Potency [4] | outcome [5] | Potency [10] | fluorescence, relative to Rose Bengal [6] -0.309% [at 18.6 µM] | fluorescence, % of fluorescein control [7] 0.0329% [at 18.6 µM] | fluorescence, % of triamterene [8] -0.0421% [at 18.6 µM] | fluorescence, % of fluorescent control [9] 0.895% [at 18.6 µM]

CNS(=O)(=O)CCc1ccc2[nH]cc(C3CCN(C)CC3)c2c1
inactive: outcome [1] | Potency [2] | outcome [3] | Potency [4] | outcome [5] | outcome [6] | outcome [7] | outcome [8] | outcome [9]

CC1(C)S[C@@H]2[C@H](N=CN3CCCCCC3)C(=O)N2[C@H]1C(=O)O
inactive: outcome [1] | Potency [2] | outcome [3] | Potency [4] | outcome [5] | outcome [6] | outcome [7] | outcome [8] | outcome [9]

O=C(CCNNC(=O)c1ccncc1)NCc1ccccc1
inactive: outcome [1] | Potency [2] | outcome [3] | Potency [4] | outcome [5] | Potency [10] | outcome [6] | outcome [7] | outcome [8] | outcome [9]

Cc1nc2n(c(=O)c1CCN1CCC(c3noc4cc(F)ccc34)CC1)CCC[C@H]2O
inactive: outcome [1] | Potency [2] | outcome [3] | Potency [4] | outcome [5] | Potency [10] | outcome [6] | outcome [7] | outcome [8] | outcome [9]

CN1C(C)(C)CCCC1(C)C
inactive: outcome [1] | Potency [2] | outcome [3] | Potency [4] | outcome [5] | outcome [7] | outcome [9]

C=C1CC/C=C(\C)CC[C@@H]2[C@@H]1CC2(C)C
inactive: outcome [1] | Potency [2] | outcome [3] | Potency [4] | outcome [5] | outcome [6] | outcome [7] | outcome [8] | outcome [9]

CCCC/C=C/C=C\C=O
inactive: outcome [1] | Potency [2] | outcome [3] | Potency [4] | outcome [5] | outcome [6] | outcome [7] | outcome [9]

CCCCOCCOC(=O)COc1nc(Cl)c(Cl)cc1Cl
inactive: outcome [1] | Potency [2] | outcome [3] | Potency [4] | outcome [5] | outcome [6] | outcome [7] | outcome [8] | outcome [9]

NS(=O)(=O)c1ccc(NC(=O)CCC(=O)O)cc1
inactive: outcome [1] | Potency [2] | outcome [3] | Potency [4] | outcome [5] | outcome [6] | outcome [7] | outcome [9]

CC(S)C(=O)NCC(=O)O (stereo not given)
inactive: outcome [1] | Potency [2] | outcome [3] | Potency [4] | outcome [6] | outcome [7] | outcome [8] | outcome [9]

COCCOCCOCCOCCOCCO
inactive: outcome [1] | Potency [2] | outcome [3] | Potency [4] | outcome [5] | outcome [6] | outcome [7] | outcome [9]

O=C(O)Cc1ccc(Cl)cc1Cl
inactive: outcome [1] | Potency [2] | outcome [3] | Potency [4] | outcome [5] | outcome [6] | outcome [7] | outcome [8] | outcome [9]

CN(C)C(=O)CNC(=O)Cc1ccccc1
inactive: outcome [1] | Potency [2] | outcome [3] | Potency [4] | outcome [5] | outcome [7] | outcome [8] | outcome [9]

CCCCCCCCC(=O)Cl
inactive: outcome [1] | Potency [2] | outcome [3] | Potency [4] | outcome [5] | outcome [7] | outcome [8] | outcome [9]

CNC(=O)[C@H]1O[C@@H](n2cnc3c(NCc4cc(Cl)ccc4OCc4cc(C)no4)ncnc32)[C@H](O)[C@@H]1N
inactive: outcome [1] | Potency [2] | outcome [3] | Potency [4] | outcome [5] | outcome [6] | outcome [7] | outcome [8] | outcome [9]

CN(CCOc1ccc(NS(C)(=O)=O)cc1)CCc1ccc(NS(C)(=O)=O)cc1
inactive: outcome [1] | Potency [2] | outcome [3] | Potency [4] | outcome [5] | outcome [6] | outcome [7] | outcome [8] | outcome [9]

CCCCN
inactive: outcome [1] | Potency [2] | outcome [3] | Potency [4] | outcome [5] | outcome [6] | outcome [7] | outcome [9]

CO[C@@H]1[C@@H](OC(N)=O)[C@@H](O)[C@H](Oc2ccc3c(O)c(NC(=O)c4ccc(O)c(CC=C(C)C)c4)c(=O)oc3c2C)OC1(C)C
inactive: outcome [1] | Potency [2] | outcome [3] | Potency [4] | outcome [5] | fluorescence, relative to Rose Bengal [6] -0.195% [at 18.6 µM] | fluorescence, % of fluorescein control [7] -0.0594% [at 18.6 µM] | fluorescence, % of triamterene [8] 0.0216% [at 18.6 µM] | fluorescence, % of fluorescent control [9] 0.173% [at 18.6 µM]
